Results reported in the antibiotic and cytotoxicity screens of Wong et al. (2023).
In all, about 39,000 compounds went through this assay and about 3,300 (8.5%) were called active. This is one part of a sample in which actives are shown more often than they occur.

Test system: HepG2
Assay: cytotoxicity call (relative viability < 0.9)
Conditions: 10 µM

| Compound | cytotoxicity call |
| --- | --- |
| Cc1cccc(N[C@H]2CS(=O)(=O)C[C@@H]2O)c1 | inactive |
| O=C(/C=N/O)Nc1ccccc1C(=O)O | inactive |
| C[C@@H]1CN([C@H](C)CO)C(=O)c2cc(NS(C)(=O)=O)ccc2O[C@H]1CN(C)Cc1ccc(C(F)(F)F)cc1 | inactive |
| C[C@H]1OC(=O)CC[C@@H](O)/C=C/[C@@H](O)[C@@H]1O | inactive |
| C[C@@H]1CN([C@H](C)CO)C(=O)Cc2cc(NC(=O)Nc3cccc4ccccc34)ccc2O[C@H]1CN(C)Cc1ccncc1 | inactive |
| COc1ccc([N+](=O)[O-])cc1CNCCO | inactive |
| CCc1nc2ccc(C(=O)Nc3cc(-c4ccccc4)ccc3OC)cn2c1N(C)C(=O)Cc1ccccc1 | inactive |
| COc1ccc(CN(C)C[C@@H]2OCCCC[C@H](C)Oc3ccc(NC(=O)Nc4ccc5c(c4)OCO5)cc3C(=O)N([C@@H](C)CO)C[C@H]2C)cc1 | inactive |
| Cc1noc(C)c1S(=O)(=O)N(C)C[C@H]1Oc2ccc(NC(=O)Cn3cnnn3)cc2C(=O)N([C@H](C)CO)C[C@H]1C | inactive |
| CCCCCCCCCCCCCCCCCC(=O)NCCCCOn1c(CCCC)nc2c(N)nc3ccccc3c21 | inactive |
| Cc1ccc(S(=O)(=O)Nc2ccc3c(c2)CC(=O)N([C@@H](C)CO)C[C@@H](C)[C@@H](CN(C)Cc2ccc(Oc4ccccc4)cc2)O3)cc1 | inactive |
| N#Cc1cccc(NCCN2CCNC2=O)n1 | inactive |
| COC(=O)C1=C2CC[C@H](CO)NC(=O)N[C@H](Cc3ccccc3)C(=O)NCc3cn(nn3)C[C@H](Cc3ccccc3)NC(=O)c3oc(c(C(=O)OC)c3C(=O)OC)CC[C@H](CO)NC(=O)N[C@H](Cc3ccccc3)C(=O)NCc3cn(nn3)C[C@H](Cc3ccccc3)NC(=O)C(=C1C(=O)OC)O2 | inactive |
| CN(C)CC(=O)N[C@H]1CC[C@H](CCNS(=O)(=O)c2ccccc2)O[C@@H]1CO | inactive |
| CN(C)C(=O)COC[C@]12COC[C@H]1CN(S(C)(=O)=O)C2 | inactive |
| C[C@H](CO)N1C[C@H](C)[C@@H](CN(C)C(=O)CCC(F)(F)F)OCc2ccccc2-c2c(n(C)c3ccccc23)C1=O | inactive |
| C[C@@H]1CN([C@@H](C)CO)C(=O)c2cc(NS(=O)(=O)c3ccc(F)cc3)ccc2O[C@@H]1CN(C)C(=O)Nc1cccc2ccccc12 | inactive |
| C[C@H](CO)N1C[C@H](C)[C@@H](CN(C)C(=O)Nc2ccc(C(F)(F)F)cc2)OCCCC[C@H](C)Oc2ccc(NC(=O)NC3CCCCC3)cc2C1=O | inactive |
| C[C@@H]1CN([C@@H](C)CO)C(=O)c2cc(NC(=O)Nc3ccc4c(c3)OCO4)ccc2O[C@@H](C)CCCCO[C@@H]1CN(C)Cc1ccncc1 | inactive |
| C[C@@H]1CN([C@@H](C)CO)C(=O)Cc2cc(NC(=O)NC3CCCCC3)ccc2O[C@H]1CN(C)Cc1ccc(Cl)c(Cl)c1 | inactive |
| COc1ccc(CNC(=O)N(C)C[C@@H]2OCc3ccccc3-c3c(n(C)c4ccccc34)C(=O)N([C@@H](C)CO)C[C@@H]2C)cc1 | inactive |
| C[C@@H]1CN([C@H](C)CO)C(=O)c2cc(NC(=O)Nc3ccc4c(c3)OCO4)ccc2O[C@@H]1CN(C)Cc1ccc(Oc2ccccc2)cc1 | active |
| C[C@@H]1CN([C@H](C)CO)C(=O)c2c(c3ccccc3n2C)-c2ccccc2CO[C@H]1CN(C)Cc1ccccc1 | active |
| C[C@H]1CN([C@@H](C)CO)C(=O)c2cccc(NC(=O)C3CC3)c2O[C@@H]1CN(C)S(=O)(=O)c1ccc(F)cc1 | inactive |
| CCCCCCCCCCCCCCCCCCCC(=O)N[C@H]1CC[C@@]2(C)[C@@H](C1)C[C@@H](O)[C@@H]1[C@@H]2C[C@H](O)[C@]2(C)[C@@H]([C@H](C)CCC(=O)O)CC[C@@H]12 | inactive |

| Compound | cytotoxicity call |
| --- | --- |
| C[C@H]1CCCCO[C@H](CN(C)S(=O)(=O)c2ccc(F)cc2)[C@@H](C)CN([C@@H](C)CO)C(=O)c2cc(NC(=O)Nc3ccc(F)cc3)ccc2O1 | inactive |
| COc1ccc(CN(C)C[C@H]2OCCCC[C@@H](C)Oc3ccc(NC(=O)Nc4ccc(OC)cc4)cc3C(=O)N([C@@H](C)CO)C[C@@H]2C)cc1 | inactive |
| COc1ccc(NC(=O)Nc2ccc3c(c2)C(=O)N([C@H](C)CO)C[C@@H](C)[C@H](CN(C)C(=O)C2CCCCC2)OCCCC[C@H](C)O3)cc1 | inactive |
| COc1ccc(S(=O)(=O)Nc2ccc3c(c2)CC(=O)N([C@H](C)CO)C[C@@H](C)[C@H](CN(C)S(=O)(=O)c2ccccc2)O3)cc1 | inactive |
| C[C@H](CO)N1C[C@H](C)[C@H](CN(C)C(=O)C2CCCCC2)OCCCC[C@H](C)Oc2ccc(NS(=O)(=O)c3cccs3)cc2C1=O | inactive |
| C[C@@H]1O[C@@H](OC[C@H]2O[C@@H](Oc3c(-c4ccc(O)cc4)oc4cc(O)cc(O)c4c3=O)[C@H](O)[C@@H](O)[C@@H]2O)[C@H](O)[C@H](O)[C@H]1O | inactive |
| C[C@H]1CN([C@@H](C)CO)C(=O)c2cc(-c3cccc(C(=O)N(C)C)c3)cnc2O[C@H]1CN(C)C(=O)Cc1ccccn1 | inactive |
| COc1ccc(S(=O)(=O)N(C)C[C@H]2OCCCC[C@H](C)Oc3ccc(NC(=O)C4CCCCC4)cc3C(=O)N([C@@H](C)CO)C[C@@H]2C)cc1 | inactive |
| O=C1OC(CN2CCOCC2)CN1N=Cc1ccc([N+](=O)[O-])o1 (stereo not given) | active |
| Cc1ccc(S(=O)(=O)N(C)C[C@H]2Oc3ccc(NC(=O)CCN4CCOCC4)cc3C(=O)N([C@@H](C)CO)C[C@@H]2C)cc1 | active |
| O=c1[nH]cc(F)c(=O)[nH]1 [listing 1 of 2 here] | active |
| CCN(CCO)CCCC(C)Nc1ccnc2cc(Cl)ccc12.O=S(=O)(O)O (stereo not given) | active |
| C[C@H](CO)N1C[C@H](C)[C@H](CN(C)Cc2ccc(Oc3ccccc3)cc2)Oc2c(NS(=O)(=O)c3cccs3)cccc2C1=O | inactive |
| NC(=O)NS(=O)(=O)c1ccc(N)cc1 | inactive |
| C[C@H]1CN([C@@H](C)CO)C(=O)c2cc(NC(=O)C3CCCCC3)ccc2O[C@@H]1CN(C)Cc1ccc(C(F)(F)F)cc1 | inactive |
| N[C@H](C(=O)O)c1cc(O)cc(O)c1 | inactive |
| CCc1nc2ccc(C(=O)Nc3cc(-c4ccccc4)ccc3OC)cn2c1N(C)C(=O)c1cccc(OC)c1 | inactive |
| COc1ccc(S(=O)(=O)N[C@@H](CNc2nc(C)nc(N3CCC(c4ccc5c(n4)NCCC5)CC3)c2C)C(=O)O)cc1 | active |
| COc1cccc(NC(=O)N2C[C@H](O)COC[C@@H]3O[C@@H](CC(=O)NCc4ccccc4F)CC[C@H]32)c1 | inactive |
| COc1ccc(S(=O)(=O)Nc2ccc3c(c2)C(=O)N([C@@H](C)CO)C[C@@H](C)[C@H](CN(C)C(=O)Nc2ccc(C(F)(F)F)cc2)OCCCC[C@H](C)O3)cc1 | inactive |
| C[C@H](CO)N1C[C@H](C)[C@H](CN(C)C(=O)Nc2cccc3ccccc23)Oc2ncc(/C=C/c3ccccc3)cc2C1=O | inactive |
| O=C1O[C@@H](c2ccccc2)[C@@H](c2ccccc2)N2[C@@H](c3ccccc3OCCO)[C@]3(C(=O)Nc4ccc(C#CC5(O)CCCCCC5)cc43)[C@@H](C(=O)O)[C@H]12 | inactive |
| O=C(C[C@H]1CC[C@H](NS(=O)(=O)c2ccccc2)[C@@H](CO)O1)NCc1ccncn1 | inactive |
| C[C@@H]1CN([C@@H](C)CO)C(=O)CCCn2nncc2CO[C@H]1CN(C)C(=O)Nc1ccc2c(c1)OCCO2 | inactive |
| CC(C)NC(=O)Nc1ccc2c(c1)CC(=O)N([C@H](C)CO)C[C@H](C)[C@H](CN(C)Cc1ccc(Oc3ccccc3)cc1)O2 | inactive |

| Compound | cytotoxicity call |
| --- | --- |
| C[C@H]1CN([C@@H](C)CO)C(=O)c2cccc(NS(=O)(=O)c3ccc(F)cc3)c2O[C@H]1CN(C)Cc1ccncc1 | inactive |
| C[C@H](CO)N1C[C@H](C)[C@@H](CN(C)C(=O)C2CCCCC2)Oc2cc(Br)ccc2S1(=O)=O | inactive |
| O=c1[nH]cc(F)c(=O)[nH]1 [listing 2 of 2 here] | active |
| O=C(C[C@H]1CC[C@@H]2[C@H](COC[C@@H](O)CN2Cc2cccc(C(F)(F)F)c2)O1)NCCc1ccncc1 | active |
| COc1ccc(C#Cc2ccc3c(c2)[C@@]2(C(=O)N3C(=O)N[C@@H](C)c3ccccc3)[C@H](c3ccc(OCCO)cc3)N3[C@H](c4ccccc4)[C@H](c4ccccc4)OC(=O)[C@H]3[C@@H]2C(=O)O)cc1 | active |
| C[C@@H]1CCCCO[C@@H](CN(C)C(=O)c2ccccc2)[C@H](C)CN([C@@H](C)CO)C(=O)c2cc(NC(=O)c3ccccc3)ccc2O1 | inactive |
| CCNC(=O)c1cccc(NS(C)(=O)=O)c1 | inactive |
| Cc1ccc(S(=O)(=O)N(C)C[C@@H]2OCCCC[C@H](C)Oc3ccc(NC(=O)C4CCCCC4)cc3C(=O)N([C@H](C)CO)C[C@@H]2C)cc1 | inactive |
| C=CC(C)(O)CCC=C(C)CCC=C(C)C (stereo not given) | active |
| C[C@H]1CN([C@@H](C)CO)C(=O)c2ccccc2-c2ccccc2CO[C@H]1CN(C)C(=O)Nc1cccc(C(F)(F)F)c1 | inactive |
| O=C(C[C@H]1C=C[C@@H](NC(=O)CN2CCOCC2)[C@@H](CO)O1)NCCc1ccccc1 | inactive |
| C[C@@H]1CN([C@@H](C)CO)S(=O)(=O)c2ccc(C#CC(C)(C)O)cc2O[C@H]1CN(C)Cc1ccc(F)cc1 | inactive |
| C[C@H](CO)N1C[C@H](C)[C@@H](CN(C)Cc2ccc(C(=O)O)cc2)Oc2ccc(NC(=O)c3ccncc3)cc2CC1=O | inactive |
| C[C@H]1CN([C@@H](C)CO)S(=O)(=O)c2ccc(C#Cc3ccncc3)cc2O[C@H]1CN(C)C(=O)Nc1ccc2c(c1)OCO2 | active |
| C[C@H](CO)N1C[C@H](C)[C@H](CN(C)Cc2ccc(C(=O)O)cc2)Oc2ccc(NC(=O)Nc3ccc(C(F)(F)F)cc3)cc2C1=O | inactive |
| CC(=O)N[C@@H]1CC[C@H](CCNC(=O)C2CC2)O[C@H]1CO | inactive |
| C[C@H](CO)N1C[C@H](C)[C@@H](CN(C)S(=O)(=O)c2ccccc2)OCCCC[C@H](C)Oc2ccc(NS(=O)(=O)c3ccc(Cl)cc3)cc2C1=O | inactive |
| C[C@H](CO)N1C[C@H](C)[C@@H](CN(C)Cc2ccc(Cl)c(Cl)c2)Oc2ccc(NS(=O)(=O)c3ccc(Cl)cc3)cc2C1=O | active |
| CC[C@@H](NC)C(=O)O | inactive |
| C[C@@H]1CCCCO[C@@H](CN(C)C(=O)NC2CCCCC2)[C@@H](C)CN([C@H](C)CO)C(=O)c2cc(NC(=O)Nc3ccc(C(F)(F)F)cc3)ccc2O1 | active |
| C[C@H]1CN([C@@H](C)CO)C(=O)Cc2cc(NS(=O)(=O)c3ccccc3)ccc2O[C@H]1CN(C)Cc1ccc(Cl)c(Cl)c1 | inactive |
| C[C@@H]1CCCCO[C@@H](CN(C)S(C)(=O)=O)[C@H](C)CN([C@@H](C)CO)C(=O)c2cc(NS(=O)(=O)c3cn(C)cn3)ccc2O1 | inactive |
| C[C@H](CO)N1C[C@H](C)[C@H](CN(C)Cc2ccc(Cl)c(Cl)c2)OCCCC[C@H](C)Oc2ccc(NC(=O)c3ccccc3)cc2C1=O | inactive |
| C[C@@H]1CCCCO[C@@H](CN(C)Cc2ccc(Cl)c(Cl)c2)[C@H](C)CN([C@H](C)CO)C(=O)c2cc(NC(=O)C3CCCCC3)ccc2O1 | active |
